Results reported in article PMC12136788.
Positions count from the first letter of the chain named. The full ranking holds about 24,000 sequences; the median of “enrichment r” is about 0.99, and the highest 2% start at about 3.7. This excerpt belongs to a sample that is enriched for the highest values.

T1: UNK ZnF1-3 (human, UniProt Q9C0B0 31-174)
T1 sequence: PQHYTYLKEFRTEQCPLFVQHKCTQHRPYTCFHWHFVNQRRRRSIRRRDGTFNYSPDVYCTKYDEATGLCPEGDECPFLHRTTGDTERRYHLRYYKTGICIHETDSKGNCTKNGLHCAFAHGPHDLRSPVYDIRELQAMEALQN

B1: chr1:90180492:90180493:+_ENSG00000171488_ENST00000370454|hu_hu|motif|central (ssRNA)
RNA: GGGAGUUCUACAGUCCGACGAUCUUUCAUUUGCUCCCGGACGUCAGAAGGCAGAGUUUCAAACAGAGCAUCUUCGGCAACGGAACCAGCUCGCUUCAGAGCCCGACAGUCACCCAGUUCAGGAGGGAGGAUUUCAAAGUGAUUCAACAGAGGAUUGAGCAUCA
B2: chr1:39494447:39494448:+_ENSG00000168653_ENST00000372967|hu_mus|hu_hu_hu_mus_False|38_58 (ssRNA)
RNA: GGGAGUUCUACAGUCCGACGAUCGCACCGAGCGGCGUUCUUAUAGGGCUGUUCUGCGCUUAGGAACAUAAAGUGCCGAUCUAUGUUGAUGCCCAGCCUUUUCUGGAUGUCAAGGAAAGGCAUGGCUCUGCAGUGCCCUUGUCACAACAGAGGAUUGAGCAUCA
B3: 131003253_131003911_1761_CDS_ENSMUSG00000068267_ENSMUST00000089510|mouse|control|control (ssRNA)
RNA: GGGAGUUCUACAGUCCGACGAUCCAAGGGCCAAAGACUGGGCCAGAGAAAGGGAUCUGGGGAGGUGGAAAGCAGGCAGAGGCAGGCUCGGUUCUUCCUAGUCACGUGGACCAGAUCGUGUUCCAAAUGAAGGAUGUGACUCUGCAACAGAGGAUUGAGCAUCA
B4: chr7:7679991:7679992:-_ENSG00000106399_ENST00000396682|hu_hu|hu_hu_hu_mus_False|48_58 (ssRNA)
RNA: GGGAGUUCUACAGUCCGACGAUCUGGGAUGAAUCUUUUCCAGCUUCCCCACGAAGCACACGGGCCGGUCGAUAUACUGAGCUAGCAUGCCGGCGUUGACGCGCGCUUUGGGGAGCUGCAUUAUGUCCUCCAUGAUUCUGCCGCCAACAGAGGAUUGAGCAUCA
B5: chr7:75932113:75932114:+_ENSG00000106211_ENST00000248553|hu_hu|hu_hu_hu_mus_False|38_78 (ssRNA)
RNA: GGGAGUUCUACAGUCCGACGAUCCUGCGACCACUCAUCGGGCAACCGGGGCACCCCGAAGGCCUGGUCGAAGAGGCGGCUGUGUGCAGGGUACCAGCGGAAGGGGUGUUCCCAGCUCGGGCUCCGCAGCAGCGAGAAGGGCACCAACAGAGGAUUGAGCAUCA
B6: chr12:3264740:3264741:-_ENSMUSG00000020671_ENSMUST00000021001|mus_mus|FALSE|FALSE (ssRNA)
RNA: GGGAGUUCUACAGUCCGACGAUCCCAUAUCUGUAGCUUGAUCUUCUUUCCUUGUAGUUCCACUGUUUUGAUCUUAAAGUCUAUUCCUAUGGUGGAAAUAAAGGUGGUAUUGAAGGCAUCGUCCGAAAAACGAAAAAGGACGCACAACAGAGGAUUGAGCAUCA
B7: chr7:92085846:92085847:+_ENSG00000157259_ENST00000287957|hu_mus|FALSE|FALSE (ssRNA)
RNA: GGGAGUUCUACAGUCCGACGAUCGUUAAAACUGAGGCUUUAUACCUGCGAAGUAAGUAUGUCCCAGGUUUGGUUUUGUAACUACAAGUGGUUGGCAACUGUUUCCUUAAUAGUUAUCGCAGGAGUAGGUCCAACGUGAGUCCACAACAGAGGAUUGAGCAUCA
B8: chr21:34877999:34878000:-_ENSG00000159131_ENST00000381815|hu_hu|motif|central (ssRNA)
RNA: GGGAGUUCUACAGUCCGACGAUCGUCAAUUGCACUGUCAAAUUCUACACGAUUUUUAUACAGUUUAUGAUUAAUUACUCGGGUGGGAAUACCAGCUCUUUCCGCUUUAUCUAACCCAGCUACUGCGGCUUUGUUGGAGAUAACCAACAGAGGAUUGAGCAUCA
B9: chr18:25531195:25531196:-_ENSG00000170558_ENST00000399380|hu_mus|motif|central (ssRNA)
RNA: GGGAGUUCUACAGUCCGACGAUCCUUUUUUUUUUUUUGUGUGUAAUUUUUUUGGUACAAAUUAUGUAAAACACUUGUGCGGAGAACUUUUACCCCUCCCCAAAACGAAACAAACAAAAAGAAAAUAAAAAAAUUUAAAAAAAACAACAGAGGAUUGAGCAUCA
B10: chr4:109959894:109959895:-_ENSMUSG00000028546_ENSMUST00000106598|mus_mus|FALSE|FALSE (ssRNA)
RNA: GGGAGUUCUACAGUCCGACGAUCGCUUCGACUCUUCUCUUAAAAUUUGCAAAGGUUUCAGAAUAUACUUAAAAAUGACUACUAUUGUUUUAUAUAUAUAUAUAUUAAAGAUCCACAGACCACAGUGUGGAUGAUUGUAAAGUACAACAGAGGAUUGAGCAUCA
B11: chr2:179803060:179803061:+_ENSMUSG00000039086_ENSMUST00000041126|mus_mus|FALSE|FALSE (ssRNA)
RNA: GGGAGUUCUACAGUCCGACGAUCAUGUAAAAAAAAAAAAAAUCACCCAAUUCUCACUGUAUAAAACUUGUCCUUUUCAUUUGAAAGAACGUAAUAAAGUUAUUUGGAUUCAUUAAAAAUGCAGUGUGGAUUUCAGACUUCCCUCAACAGAGGAUUGAGCAUCA
B12: chr4:109959894:109959895:-_ENSMUSG00000028546_ENSMUST00000106598|mus_mus|motif|central (ssRNA)
RNA: B10 RNA with U79G, A80G, U82G, A83G
B13: 72560208_72560328_3170_3pUTR_ENSMUSG00000056429_ENSMUST00000070524|mouse|control|control (ssRNA)
RNA: GGGAGUUCUACAGUCCGACGAUCUCCUAAAAAUUAGCGGAGAGUAUACCUAGAUAAUUUCUUUAAAAAAAAAAAAGUGGACUUCUGUGAUGAUAAAAAUGUUUUUAGUUUAUAGUGUGGAGUUUUCAGAUGAUUAGAGAAAGUCAACAGAGGAUUGAGCAUCA
B14: chr2:23028566:23028567:+_ENSMUSG00000026775_ENSMUST00000028117|mus_mus|FALSE|FALSE (ssRNA)
RNA: GGGAGUUCUACAGUCCGACGAUCGGUCUUCUGUGUAAGAGCUUGAGCUUUGAGAAAACCCUCUGCAAAACCAGUUUUAAAUGCAUCUUGGUGAGCUUCAGGUAUGUUUUUAGUUUUCAUAAGUUUGUCCAAACUCUCAAGAUCCAACAGAGGAUUGAGCAUCA
B15: chr1:60041781:60041782:+_ENSMUSG00000041040_ENSMUST00000036540|mus_hu|mus_mus_mus_hu_False|38_58 (ssRNA)
RNA: GGGAGUUCUACAGUCCGACGAUCAAGUUUACAAUAGUAAAGUAAAUGCAGUAGUGGCAAAUUUUCUUUUAUUUUCCUUCCUAAAAGAAAAUCUUUAGAUCUCAGUUCUAGUCUUGGACAUAGUGAAAGCUAUAAAUUCUGACUCAACAGAGGAUUGAGCAUCA
B16: chr22:28376736:28376737:-_ENSG00000100154_ENST00000397906|hu_hu|FALSE|FALSE (ssRNA)
RNA: GGGAGUUCUACAGUCCGACGAUCAUUUUAGAAUUACCUAAAAGAUACUUACUUAUCUAAAUUCUCCAACUAAACUCAGUACUAAUACGACUUUCAGCAUUUCCUUUCUUUAUAAAAUAAAUUAAUGGUUACCCCUAACUAGAUCAACAGAGGAUUGAGCAUCA
B17: chr19:15271055:15271056:-_ENSG00000074181_ENST00000263388|hu_mus|motif|central (ssRNA)
RNA: GGGAGUUCUACAGUCCGACGAUCAUAUAUAUUUUGUAAAAAAUAAUAAUAAUAAUAAGUUUGUUUAAAUGAAUUUGUCUCGGUACAAAAUGUAAAAAAGAAAAAAAUAAUAACUCACUCUUGUCAGAGUGUGAGACAAUGAGACAACAGAGGAUUGAGCAUCA
B18: chr7:141450121:141450122:+_ENSG00000106028_ENST00000265304|hu_mus|hu_hu_hu_mus_True|8_98 (ssRNA)
RNA: GGGAGUUCUACAGUCCGACGAUCUCAUCCGUUCUAUUCCUUCUCUUUUGUCUGGUCACUCAGAAAUAUAAUGUUAUCAGCUAUGAUUGUUGUUGCUUGCCGCCUCACAUUGUUUUUAUCCAUGUACUCACCAUAGUCCACUUUCAACAGAGGAUUGAGCAUCA
B19: chr4:17845017:17845018:+_ENSG00000109805_ENST00000514176|hu_mus|hu_hu_hu_mus_False|48_108 (ssRNA)
RNA: GGGAGUUCUACAGUCCGACGAUCGCUUCCUAACUUAGUAUCUUCAUUAAGGAACUCUGCAAGGUUAAGUUUACUUUUCUGUAGCGCGCGGUUUUGGGCUCGUCUGGGUAAUCUCAUCUUCAUUUCUGAUGGUGGUUCAUGAUCCAACAGAGGAUUGAGCAUCA
B20: chr8:67197462:67197463:-_ENSMUSG00000031604_ENSMUST00000034015|mus_mus|FALSE|FALSE (ssRNA)
RNA: GGGAGUUCUACAGUCCGACGAUCUCCGAACUGACCAGUGUAUGUAAAAGGCUUAAAAGGCAACGUCAACUUCAGCCUCCUAUGGCAUGAAGUGGUGAGUUGUACAUUAAUACUUCCUCCAGUUCCCGAAACCUUUUGGUGAGGCAACAGAGGAUUGAGCAUCA
B21: chr5:150025729:150025730:+_ENSMUSG00000041264_ENSMUST00000121416|mus_mus|FALSE|FALSE (ssRNA)
RNA: GGGAGUUCUACAGUCCGACGAUCCACGAAGGCUCUCUUCUGAUCUUCUUUCCGAGGCUGAUUCUGUGCUGACCUGGCUGCUACUGUUUUAGAAGACGCUGUGGUUUCUCGUUUUCUCAAAUUAGAUGCCUGAGAUUUACCAGGCAACAGAGGAUUGAGCAUCA
B22: chr8:87797514:87797515:-_ENSMUSG00000031696_ENSMUST00000034131|mus_hu|motif|central (ssRNA)
RNA: GGGAGUUCUACAGUCCGACGAUCAUUAUGGAAUCCACCUGGUCUUGAGAGACAAUUUCUGUGUUAUAAUCCAGAACAUUACGGAGCACAUAACAACUCAUGCUCUUUCUGGACUCGUAGUCAAAGUACUCAAAGAGUGGGUGACAACAGAGGAUUGAGCAUCA

Each binder was assayed against T1, UNK ZnF1-3 (assay: nsRBNS (natural sequence RNA bind-n-seq); RBNS binding buffer (assumed for nsRBNS): 25 mM Tris pH 7.5, 150 mM KCl, 3 mM MgCl2, 0.01% Triton X-100, 500 ug/ml BSA, 20 U/ml SUPERase-In, 4 C; UNK is unkempt and MSI1 is Musashi-1; names of the RNAs are library labels; protein concentration not given here; high values mean tight binding).

Binder | binding signal
B1 | 3.35 enrichment R
B2 | 0.477 enrichment R
B3 | 1.29 enrichment R
B4 | 0.406 enrichment R
B5 | 0.969 enrichment R
B6 | 1.8 enrichment R
B7 | 0.838 enrichment R
B8 | 0.651 enrichment R
B9 | 3.31 enrichment R
B10 | 4.13 enrichment R
B11 | 5.86 enrichment R
B12 | 3.36 enrichment R
B13 | 8.87 enrichment R
B14 | 1.2 enrichment R
B15 | 0.462 enrichment R
B16 | 1.4 enrichment R
B17 | 11.3 enrichment R
B18 | 0.398 enrichment R
B19 | 0.472 enrichment R
B20 | 0.838 enrichment R
B21 | 0.579 enrichment R
B22 | 0.988 enrichment R
